# A selection: hits, their analogues and other compounds. The true share with any hit is near 7.4%.
# NPC1 prom act: activates the NPC1 promoter. Huh7 NPC1 promoter luciferase reporter, 24 h. Potency, µM (top dose mostly 9.22 µM), without a hit: at the top dose activation, hits mostly activators. actives 2.4% (n = 320,000); note: % of control where 0% means no effect; nearly all actives have a fitted effect of over 60% in size
#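 Compounds in DMSO were transferred onto Huh7 NPC1-luciferase reporter cells pre-incubated 2 h; after 24 h at 37 °C, Amplite reagent was dispensed and luminescence recorded 10 min later.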
# SMN2 splice up: increases expression of the SMN2 splice variant; Potency, µM (top dose mostly 46.1 µM), without a hit: at the highest dose activity change, positive = activation, most hits filed as activators; HEK293 SMN2-luciferase splicing reporter, luminescence, 30-36 h; actives 2.8% (n = 210,000); AID 1458; note: % of control where 0% means no effect; nearly all actives have a fitted effect of over 55% in size
#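 qHTS luciferase splicing reporter: luminescence rises when SMN2 exon 7 is included in transfected HEK293 cells. Compound exposure lasted 30-36 h at 37C, with 4.5 mM final sodium butyrate as control, followed by a ONE-Glo read.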
# ELG1 genotox: inducers of genotoxicity in HEK293T ELG1-luciferase cells | AID 504466 | HEK293T ELG1-luciferase reporter, luminescence, 16 h | Potency, µM (doses to about 46 µM), for inactives: at the top dose activity change, positive = activation, most hits filed as activators | actives 1.3% (n = 330,000); note: % of control where 0% means no effect; nearly all actives have a fitted effect of over 60% in size
#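 HEK293T cells expressing luciferase-tagged ELG1 were treated with compound or DMSO for 16 hr at 37°C. Luciferase activity was then read after 30 min with ONE-Glo at room temperature; rising signal flags genetic stress.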
# Rab9 prom act: activates the Rab9 promoter. Huh7 Rab9 promoter-luciferase reporter, luminescence, 24 h. Potency, µM (highest dose often 9.22 µM), for the others: at the top dose activation, negative = inhibition, usual class: activators. actives 2.8% (n = 320,000). AID 485297; note: % of control where 0% means no effect; nearly all actives have a fitted effect of over 60% in size
#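 Huh7 cells stably carrying Rab9 promoter–luciferase reporter, plated 1500 cells/well, compound added after 2 h and incubated 24 h at 37 °C; luciferase luminescence then read after 10 min with detection reagent.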
# FLuc modulator: counter-screen for miR-21 project: firefly luciferase inhibitors or activators; purified FLuc, Km substrates, luminescence inhibition; Potency, µM (highest dose often 57.5 µM), inactives show top-dose activity change, negative = inhibition, actives largely listed as inhibitors; actives 6.9% (n = 360,000); AID 588342;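 note: plate controls were vehicle for no effect and reference inhibitor for full effect; nearly all actives have a fitted effect of over 55% in size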
# Target sequence (P08659 whole entry, looked up): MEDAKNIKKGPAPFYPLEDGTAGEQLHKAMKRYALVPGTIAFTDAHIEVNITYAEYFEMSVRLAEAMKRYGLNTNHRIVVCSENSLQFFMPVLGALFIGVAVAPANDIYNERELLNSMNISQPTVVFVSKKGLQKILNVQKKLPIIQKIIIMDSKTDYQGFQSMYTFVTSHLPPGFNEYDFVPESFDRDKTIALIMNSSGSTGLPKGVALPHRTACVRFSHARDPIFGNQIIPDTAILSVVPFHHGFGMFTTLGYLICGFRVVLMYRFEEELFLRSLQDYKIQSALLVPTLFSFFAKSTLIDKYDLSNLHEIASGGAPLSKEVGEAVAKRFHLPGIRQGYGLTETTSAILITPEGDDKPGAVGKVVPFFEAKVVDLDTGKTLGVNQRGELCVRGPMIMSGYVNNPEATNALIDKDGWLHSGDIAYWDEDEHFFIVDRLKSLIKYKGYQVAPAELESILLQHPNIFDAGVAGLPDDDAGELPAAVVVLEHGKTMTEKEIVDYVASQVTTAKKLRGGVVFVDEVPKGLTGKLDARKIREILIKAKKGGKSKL
#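 Purified P. pyralis luciferase, 10 nM final, with Km-level 10 uM D-luciferin and 10 uM ATP in 50 mM Tris acetate pH 7.5, 10 mM Mg acetate, 0.01% Tween-20, 0.05% BSA; 6-point qHTS titration about 60 µM downward; luminescence read.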
# An asterisk follows results filed as active; ? = inconclusive; . = no result given; [ ] = dose if it differs, or a comment. Calls come from the whole dose curve; as a rule, active = well fitted curve in the direction sought with a large enough effect; inconclusive = small, poorly fitted or top-dose-only effect, or another doubt; inactive = no such curve, though single readings can be large; an effect the other way counts as inactive or inconclusive. Potency is the fitted concentration of half-maximal effect.
SMILES,NPC1 prom act,SMN2 splice up,ELG1 genotox,Rab9 prom act,FLuc modulator
CCOCc1cc(CN2CCN(c3cccc(Cl)c3)CC2)c(O)c2ncccc12,.,10.3%,.,.,-3.8%
Cc1nnc(SCC(=O)NNC(=O)c2ccc(F)cc2)n1Cc1ccccc1,.,.,2.5%,.,.
Cc1cc(OCC(=O)Nc2nccs2)c2c(C)cc(=O)oc2c1,1.0%,.,1.9%,-1.7%,-3.9%
Cc1cccc(OCC(=O)Nc2cccc(O)c2)c1,-2.3%,13.4%,10µM*,0.4%,16.9µM*
Cc1ccc(NC(=O)c2ccc3nsnc3c2)c(Cl)c1,0.501µM*,.,?,0.316µM*,1.51µM*
CC#CCN1c2ccccc2[C@]23C[C@@H](C(=O)OC)N(S(=O)(=O)c4c(C)noc4C)C2=NC(C(=O)OC)=C(C(=O)OC)[C@H]13,.,22.2%[9.22 µM],.,.,.
CC(=O)Nc1ccc(OCc2nnc(-c3ccccc3)o2)cc1,3.5%,.,11.4%,14.2%,-14.2%
Cc1ccc(C(=O)N2CCCC(N3CCN(c4cccc(C(F)(F)F)c4)CC3)C2)s1 (stereo not given),-4.1%,.,-5.7%,-4.0%,-5.8%
Cc1ccnc2c1ccc1ccccc12,-5.9%,.,2.1%,13.1%,16.9µM*
O=C(Nc1ccc(NC(=O)c2cccs2)cc1)c1ccc2c(c1)OCCO2,-3.5%,.,?,-15.7%,-7.2%
Cc1c2cnn(CC(=O)Nc3cccc(C(F)(F)F)c3)c(=O)c2c(C)n1Cc1ccccc1Cl,.,5.9%,.,.,-11.6%
CN(C(=O)c1ccc(NC(=O)C2CCCN(C(=O)OC(C)(C)C)C2)cc1)C1CCC1 (stereo not given),.,.,-1.0%,.,.
O=C(CNC(=O)c1cn2ccccc2n1)Nc1ccc(F)c(F)c1,?,.,8.2µM*,2.24µM*,16.9µM*
CC1CCN(C(=O)COC(=O)c2cccc(S(=O)(=O)N(C)c3ccccc3)c2)CC1,-0.8%,.,-0.6%,3.7%,10.7µM*
Cc1c(/C=N/NC(=O)c2ccccc2O)c2ccccn2c1C(=O)c1ccc(F)cc1,-0.9%,-103.0%,-16.7%,6.8%,13.5µM*
CN(C)S(=O)(=O)c1ccc(Cl)c(C(=O)Nc2ccc(S(=O)(=O)N3CCOCC3)cc2)c1,0.0%,.,-8.3%,?,-0.9%
CCn1c(/C=N/Nc2ccc(C(=O)O)cc2)nc2ccccc21,14.6%,3.4%,0.8%,-1.1%,10.7µM*
COc1c(O)c(O)c2oc(-c3ccccc3)cc(=O)c2c1OC,15.6%,.,3.5%,-1.2%,?
COc1ccccc1-n1cc(C(=O)NCC(=O)N2CCN(c3ccccn3)CC2)c2ccccc2c1=O,16.1%,.,12.1%,17.2%,3.38µM*
O=C(N/C=C/c1ccccc1)c1ccccc1,1.12µM*,.,?,1.26µM*,2.13µM*
COc1ccc(OCCN2C(=O)c3ccccc3C2=O)c([N+](=O)[O-])c1,28.1%,.,?,?,26.9µM*
Cc1cc(C(=O)NCc2cccs2)no1,0.5%,-1.7%,6.5%,2.3%,2.7%
CCc1c(C)sc(NC(=O)c2ccco2)c1C#N,?,.,?,3.55µM*,16.9µM*
CCc1ccc(NC(=O)C(=O)c2cn(CC(=O)N3CCCCC3)c3ccccc23)cc1,0.2%,3.0%,-1.8%,-2.4%,9.53µM*
COc1ccc2c(=O)c(-c3nc(C)cs3)coc2c1,0.631µM*,4.47µM*,?,1.26µM*,0.757µM*
SMILES,NPC1 prom act,SMN2 splice up,ELG1 genotox,Rab9 prom act,FLuc modulator
CCOC(=O)CSc1nnc(NC(=O)c2cccc([N+](=O)[O-])c2)s1,0.1%,-0.8%,-0.7%,-3.1%,10.7µM*
CC(OC(=O)/C=C/c1ccccc1)C(=O)Nc1ccc2c(c1)OCCO2 (stereo not given),-0.1%,.,1.1%,-3.7%,0.3%
Nc1ccc(OCc2ccccc2)cc1,28.3%,12.6µM*,19.0%,?,?
COc1ccc(/C=N/Nc2nc(Nc3ccccc3)nc(N3CCCC3)n2)cc1,5.0%,-19.8%,-13.9%,3.5%,-10.3%
O=C(Cc1ccsc1)NCC(=O)Nc1ccccc1Br,.,.,1.3%,.,.
O=C(CSc1ncn[nH]1)Nc1ccc(OCc2ccccc2)cc1,29.0%,?,?,?,16.9µM*
Cc1cc(N2CCC(C)CC2)nc2ccc(NC(=O)/C=C/c3cccc(Cl)c3)cc12,.,-9.6%,.,.,4.2%
